# Rows were chosen to be rich in hits. Some 3.1% of all compounds tested hit in one or more screens of this group.
# PLK1 PBD block: qHTS for Inhibitors of PLK1-PDB (polo-like kinase 1 - polo-box domain): Primary Screen; Potency, µM, for inactives: max response, negative = inhibition, most hits filed as inhibitors; Serine/threonine-protein kinase PLK1 (Homo sapiens), P53350; AID 720504, 2013; Plk1 PBD binding of FITC phosphopeptide, fluorescence polarization; 2.8% of 360,000 active; further: potency means the concentration at half of the fitted maximal effect; series mostly up to about 57 µM; nearly all actives have a fitted effect of over 65% in size
# Target sequence (P53350 whole entry, looked up, the tested form may be a part): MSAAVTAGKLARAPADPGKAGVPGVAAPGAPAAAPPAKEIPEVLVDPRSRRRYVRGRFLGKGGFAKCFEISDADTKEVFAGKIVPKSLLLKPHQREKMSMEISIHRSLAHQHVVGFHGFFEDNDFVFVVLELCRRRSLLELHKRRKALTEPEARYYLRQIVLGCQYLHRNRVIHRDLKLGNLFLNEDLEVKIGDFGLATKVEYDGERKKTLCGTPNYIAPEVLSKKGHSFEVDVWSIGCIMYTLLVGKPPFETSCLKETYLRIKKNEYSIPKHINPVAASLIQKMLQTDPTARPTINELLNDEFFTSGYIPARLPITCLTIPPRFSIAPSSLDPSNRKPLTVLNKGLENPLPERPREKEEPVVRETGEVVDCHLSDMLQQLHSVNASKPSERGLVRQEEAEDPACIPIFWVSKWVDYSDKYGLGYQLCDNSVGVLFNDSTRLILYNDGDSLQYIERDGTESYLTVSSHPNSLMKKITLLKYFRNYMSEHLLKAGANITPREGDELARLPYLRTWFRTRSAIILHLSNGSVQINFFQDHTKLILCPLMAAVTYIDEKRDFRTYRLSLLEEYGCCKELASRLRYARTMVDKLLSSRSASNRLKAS
# VDR inh: Inhibitors of the vitamin D receptor (VDR): qHTS | Potency, µM, for the others: max response, negative = inhibition, actives largely listed as inhibitors | 0.93% of 400,000 active | VDR-SRC2-3 peptide fluorescence polarization, 2 h | Vitamin D3 receptor (Homo sapiens), P11473; further: potency means the concentration at half of the fitted maximal effect
#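 Two reagent solutions held at 4 deg C in the dark were dispensed, compounds pinned at 23 nl, and the mixture incubated 2 h at room temperature. Read-out: fluorescence polarization of VDR–SRC2-3 peptide binding.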
# GLS inhibitor: qHTS for Inhibitors of Glutaminase (GLS). Glutaminase kidney isoform, mitochondrial (Homo sapiens), O94925. GLS enzymatic activity, qHTS titration. Potency, µM (highest dose often 45.5 µM), without a hit: at the highest dose activity change, negative = inhibition, hits mostly inhibitors. 0.21% of 410,000 active. AID 624170, 2012; further: potency means the concentration at half of the fitted maximal effect
#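 Enzyme dispensed in phosphate buffer (45 mM, pH 8.2, 0.02% Tween-20), compounds pinned in, then 1 mM L-glutamine solution and the glutamate oxidase–HRP–Amplex Red mix added; fluorescence read immediately and again after 30 min at room temperature.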
# GCN5L2 inh: qHTS Assay for Inhibitors of GCN5L2 | Histone acetyltransferase KAT2A (Homo sapiens), Q92830 | GCN5L2 HAT assay, ThioGlo1 CoA-SH fluorescence | Potency, µM (series often up to 58.9 µM), inactives show top-dose activity change, negative = inhibition, hits mostly inhibitors | 0.21% of 390,000 active | AID 504327, 2011; further: potency means the concentration at half of the fitted maximal effect
#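 Free CoA generated was detected with ThioGlo1 (50uM) fluorescence at Ex340nm/Em540nm, read immediately and after 20 min at room temperature. Enzyme, 20 nM in HEPES pH 7.5 buffer, saw compounds 15 min before adding 75uM H3(1-25) peptide and 70uM acetyl-CoA.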
# PI4K2A inh: qHTS for small molecular inhibitors of PI4K2A; Phosphatidylinositol 4-kinase type 2-alpha (Homo sapiens), Q9BTU6; purified PI4K2A, ADP-Glo luminescence, 1 h; stronger effect = lower value; activity change, negative = inhibition, % at 76.9 µM; 0.13% of 420,000 active; AID 1346378, 2018; in the data active means activity change below about -50%; inconclusive means mostly about -30% to -49%;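 further: -100% = wells without enzyme as full effect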
#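 In this quantitative HTS, ADP production by PI4K2A was quantified luminescently after 1 h at ambient temperature; 100 microM adenosine served as plate-quality control.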
# The depositor's hits bear a star; ? = inconclusive; . = not tested or not shown; ! = not active in a repeat. Unless noted, the call rests on the fitted dose curve; in most records, active means well fitted curve in the direction sought with a large enough effect; inconclusive means small, poorly fitted or top-dose-only effect, or another doubt; inactive means no such curve, though single readings can be large; an effect the other way counts as inactive or inconclusive. Unless noted, on the % scale 0 is the no-effect control and ±100 the full control effect.
SMILES,PLK1 PBD block,VDR inh,GLS inhibitor,GCN5L2 inh,PI4K2A inh
N#CCCN(C(=S)NC(=O)c1cccs1)c1ccccc1F,19µM*,?,3%,-12%,-1
O[C@@H]1CCN2Cc3ccccc3N=C12,.,3.5µM*,.,?,.
Cc1ccc(-c2cc3nc(-c4ccccc4)cc(N)n3n2)cc1,-7%,1%,21%,-3%,-22
COc1ccc(Nc2nnc(-c3ccc(O)cc3)c3ccccc23)cc1C(N)=O,0%,-10%,7.9µM*,-19%,-5
COc1ccc(N2CCN(C(=O)CSc3nc4ccccc4nc3Cc3ccc(Cl)cc3)CC2)cc1,.,-4%,9%,-3%,-2
C=CCN1[C@@H](Cc2ccccc2)COc2cccc(F)c2S1(=O)=O,.,.,.,.,1
C=CCNc1sc(C(=O)c2ccccc2)c(N)c1-c1nc2ccccc2s1,17µM*,-14%,3%,-7%,-28
COc1ccc(C(=S)N2CCC(C(N)=O)CC2)cc1Br,19µM*,-7%,-1%,-23%,4
N#CC1=C(S)N(c2ccc(F)cc2)C2(CCCCC2)NC1=O,-23%,?,22%,13%,-3
CC1(C)S[C@@H]2[C@H](NC(=O)[C@H](N)c3ccccc3)C(=O)N2[C@@H]1C(=O)OCOC(=O)[C@@H]1N2C(=O)C[C@@H]2S(O)(O)C1(C)C,.,.,4%,.,.
CCCN1CCN(C(=O)c2ccc3[nH]c(C)c(C)c3c2)CC1,-4%,.,11%,.,1
O=C(CN1CCC(Cc2ccccc2)CC1)N1CCc2ccccc2C1,27µM*,-3%,10%,-16%,0
CCC1(C)Cc2sc3c(=O)[nH]c(=S)[nH]c3c2CO1 (centres undefined),11µM*,-16%,-27%,25µM*,-2
C/C(=N\NC(=O)c1cc(-c2ccncc2)nc2ccccc12)c1ccc(N2CCOCC2)cc1,30µM*,-16%,27%,-15%,-2
CC1C/C(=C/c2cccn2C)C(=O)/C(=C/c2cccn2C)C1 (centres undefined),14%,-9%,15%,-6%,-16
COc1ccc(C2NC(=O)C(C#N)=C(S)N2c2ccc(C)cc2)cc1OC (centres undefined),?,32µM*,21%,-5%,-2
CCNC(=S)NNC(=O)c1cccn(Cc2ccc(Cl)cc2Cl)c1=O,-13%,-3%,-22%,-5%,0
O=C(NCc1ccc(F)cc1)c1cc(-c2ccc(Cl)cc2)n[nH]1,.,4%,-18%,-3%,-2
COc1ccc(-c2cc(=O)oc3c(O)c(O)ccc23)cc1,-10%,1%,4.5µM*,-2%,-4
S=c1[nH]c(=S)c2[nH]cnc2[nH]1,.,-13%,.,.,.
COc1ccc(C)cc1NC(=O)c1nnn(Cc2cccc(F)c2)c1N,38µM*,5%,0%,-28%,4
COc1ccc(NC(=O)NCc2ccccc2F)cc1OC,-2%,-8%,16%,19%,3
CCNc1ccc(Br)cc(C(=O)/C=C/c2ccccc2Cl)c1=O,?,28µM*,12%,.,8
Cc1cc(NC(=O)CCCN2C(=O)c3cccc4cccc(c34)C2=O)no1,-10%,-20%,-7%,-1%,1
COc1cc(C2/C(=C(/O)c3ccccc3)C(=O)C(=O)N2c2ccccn2)ccc1O (centres undefined),-22%,3%,8.9µM*,0%,1
SMILES,PLK1 PBD block,VDR inh,GLS inhibitor,GCN5L2 inh,PI4K2A inh
c1csc(CNc2ncnc3ccc(-c4ccc5c(c4)OCO5)cc23)c1,.,-2%,3%,-16%,-4
CCOc1ccc(C(=O)Nc2ccccc2C(=O)O)cc1,27µM*,?,2%,18%,-13
CN1CCN(C(c2ccc(F)cc2)c2ccc3cccnc3c2O)CC1 (centres undefined),?,-17%,-8%,.,1
COC(=O)/C=C/c1ccc2c(c1)OCO2,-8%,-11%,5%,-9%,-1
O=C(Nc1ccc(Nc2ccccc2)cc1)c1ccc(Cl)c([N+](=O)[O-])c1,-1%,7%,1%,-12%,1
Cc1sc(N)c(C(=O)c2cccc(C(F)(F)F)c2)c1C,.,25µM*,.,?,.
O=C(Nc1nnc(N2CCCCCC2)s1)Nc1cc(F)ccc1F,.,4%,-15%,0%,-3
Cc1ccc(NC2=C/C(=N/S(=O)(=O)c3cccs3)c3ccccc3C2=O)cc1C,-4%,-22%,16%,0%,-1
O=C(NCc1ccncc1)C1CCCCC1,27µM*,-26%,-5%,2%,3
O=C(Oc1ccc(C(=S)N2CCOCC2)cc1Br)c1cc(Cl)ccc1Cl,?,-20%,-1%,-21%,23
Cc1cccc(NC(=O)CNC(=O)COc2cc(F)ccc2[N+](=O)[O-])c1C,15µM*,?,-13%,-4%,1
O=C(Nc1ccc(NC(=O)c2ccccc2)nc1)c1ccncc1,17µM*,?,13%,0%,-4
CCOC(=O)C1=NOC(C(=O)NC2CCCC2)(C(=O)C2CC2)C1 (centres undefined),.,.,.,.,-1
Cc1cc(O)c(C=O)c2c1C(=O)Oc1c(COC(=O)/C=C/C(=O)O)c(O)c(C(=O)O)c(C)c1O2,.,6.3µM*,.,20µM*,.
Cc1noc(C)c1-c1nc(NCc2cccnc2)c2ccccc2n1,.,?,.,-8%,.
Cn1c(=O)oc2cc(S(=O)(=O)Nc3ccccc3)ccc21,21µM*,-12%,0%,1%,-1
CCc1nc(SCC(=O)Nc2ccc(N(CC)CC)cc2)n[nH]1,30µM*,7%,0%,.,4
COc1ccc(Cc2n[nH]c(=S)o2)cc1,-21%,-6%,12%,-3%,0
CN1CCN(S(=O)(=O)c2ccc(NC(=S)NC(=O)c3ccccc3)cc2)CC1,27µM*,-2%,19%,-9%,-3
COc1ccc(C2CC(=O)N3CN(Cc4ccco4)CSC3=C2C#N)cc1 (centres undefined),27µM*,28µM*,?,-3%,-6
CC[C@@H](CCCCCCCn1ccc2ccccc21)CCC(=O)N(c1ccccc1)c1ccccc1,.,.,.,.,-1
